This is part of a sample that, as a whole, favours compounds with a hit. Of some 83,000 tested, about 20% had one in any assay.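 Results are percent growth after 48 hours of single-concentration exposure. 100 means growth as in untreated cells, lower positive values show inhibition; negative values down to -100 show cell death.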 Active and inactive are the calls of the source. Rule for the calls: active = growth percent below 10; inactive = the rest.

The first assay deals with PC-3 prostate. Briefly: NCI-60 one-dose screen, 48 h (100 = growth as untreated, 0 = no growth, -100 = all killed). Conditions: 10 µM unless noted.
Turning to `Cc1nc([P+](c2ccccc2)(c2ccccc2)c2ccccc2)c(Sc2sc(-c3ccccc3)nc2[P+](c2ccccc2)(c2ccccc2)c2ccccc2)o1`, the growth is 3.44% (active).

As to `O=C1NC(=Nc2ccc(S(=O)(=O)Nc3nccs3)cc2)S/C1=C\c1coc2ccccc2c1=O`, the growth was 95% (inactive). On the same count and under the same terms, next, `Cc1ccc(Sc2sc(-c3ccccc3)nc2[P+](c2ccccc2)(c2ccccc2)c2ccccc2)cc1`: -30.6% (active).

For the compound `Clc1ccccc1-c1nc(Nc2nc3ccccc3s2)nc(C(Cl)(Cl)Cl)n1`, the growth was 40.8% (inactive).

A further assay deals with SK-MEL-5 melanoma. The assay is described as above. Conditions: 10 µM unless noted.
On to `O=C1/C(=C\c2ccc(Br)o2)SC(=S)N1CCc1ccc(O)cc1`, for which the growth was 99.2% (inactive). The same measure, in the same setting: next, `N#CC1=C(N)Oc2ccc3ccccc3c2C1c1ccccc1` (stereo not given): 25.7% (inactive). Consider `N#CC1=C(N)Oc2ccc3ccccc3c2C1c1ccccc1Cl` (stereo not given), for which the growth is 42.7% (inactive).

For the compound `CCSc1sc(-c2ccc(C)cc2)nc1[P+](c1ccccc1)(c1ccccc1)c1ccccc1`, the growth is -98.7% (active). Turning to `Fc1ccc2nc(-c3cc(-c4ccc5c(c4)OCO5)n[nH]3)[nH]c2c1`, the growth was 20.4% (inactive). Consider `CC(=O)c1c(C)[nH]c(-c2nc3ccc(N4CCN(C)CC4)cc3[nH]2)c1-c1ccc2c(c1)OCCO2`, for which the growth was 26.1% (inactive). As to `COc1cc2nc(Cl)nc(Nc3cccc(C(=O)/C=C/c4ccc(Br)cc4)c3)c2cc1OC`, the growth is 91.6% (inactive). With `COc1c(N)c2c(c([N+](=O)[O-])c1OC)C(=O)OC2`, the growth is 113% (inactive). For the compound `N#C/C(=C\c1ccc(-c2cccc(C(F)(F)F)c2)o1)c1nc(-c2ccco2)cs1`, the growth is 88.1% (inactive). Consider `C=C(C)[C@@H]1CC[C@]2(CN)CC[C@]3(C)[C@H](CC[C@@H]4[C@@](C)(CCCN)[C@H](C(=C)C)CC[C@]43C)[C@@H]12`, for which the growth is 88.3% (inactive). On to `Nc1ccccc1NC(=O)c1ccc(CN2CCC/C(=C\c3ccccn3)C2=O)cc1`, for which the growth is -15.6% (active).

As for `O=c1c2sc3ncc(Br)cc3c2ncn1-c1cccc(Cl)c1`, the growth was 76.2% (inactive). As to `CCN1CCN(C(=O)[C@]23CCC(C)(C)C[C@@H]2C2=CC[C@@H]4[C@@]5(C)C/C(=C/c6ccncc6)C(=O)C(C)(C)[C@@H]5CC[C@@]4(C)[C@]2(C)CC3)CC1`, the growth was -98.8% (active).

As for `Cc1ccc(-c2nc([P+](c3ccccc3)(c3ccccc3)c3ccccc3)c(N3CCOCC3)o2)cc1`, the growth is -95.5% (active). On to `CCCCn1c(-c2ccc(O)cc2)cn2c3c(=O)[nH]c(=O)n(C)c3nc12`, for which the growth was 51.9% (inactive). Still for that read-out and setting: next, `CN(C)CCCC1(c2ccc(F)cc2)OCc2cc(-c3ccc(C(F)(F)F)nc3)ccc21` (stereo not given): 75.3% (inactive); `Nc1c2c(nc3ccc(Cl)cc13)CC(c1ccc(O)cc1)CC2=O` (stereo not given): 23.6% (inactive); `N#Cc1c(-c2ccco2)nc2c(c(-c3ccccc3)nn2-c2ccccc2)c1-c1ccc(O)cc1`: 87.1% (inactive).

With `COc1ccc(OC)c(-c2c(C#N)c(-c3ccco3)nc3c2c(-c2ccccc2)nn3-c2ccccc2)c1`, the growth was 97% (inactive). Still for that read-out and setting: next, `N#CC1=C(N)Oc2c(c(N)nn2-c2ccccc2)C1c1ccc(Cl)cc1` (stereo not given): 101% (inactive); `O=C(O)c1cccc2c1Cc1cc([N+](=O)[O-])ccc1-2`: 105% (inactive). Same read-out and setting: under `CCN1CCN(C(=O)[C@]23CCC(C)(C)C[C@H]2C2=CC[C@@H]4[C@@]5(C)CC/C(=N/O)C(C)(C)[C@@H]5CC[C@@]4(C)[C@]2(C)CC3)CC1` stands 86.5% (inactive). The same measure, in the same setting: next, `Cc1ccc(NC2CC(=O)N(c3c(C)cc(C)cc3C)C2=O)c(C)c1` (stereo not given): 99.9% (inactive). For the compound `NCCNc1nc(-c2ccccc2)nc2nc(-c3ccccc3)oc12`, the growth was 89.2% (inactive). As to `CCCCCC1CCCCN1C(=O)OCC` (stereo not given), the growth is 116% (inactive). Turning to `COc1ccc(-c2cc(/C=C/C(=O)c3ccc(N)cc3)[nH]n2)cc1`, the growth was 23.9% (inactive). As for `COc1ccc2nc(-c3cc(-c4cc(OC)c(OC)c(OC)c4)n[nH]3)[nH]c2c1`, the growth was -92.9% (active).

Regarding `COc1ccc(/C=C(\C#N)c2cc3ccccc3n2S(C)(=O)=O)cc1`, the growth was 87.8% (inactive). Same read-out and setting: next, `CC1c2ccccc2N(S(=O)(=O)c2ccccc2)C1C` (stereo not given): 89.2% (inactive); `CC1(C)CC[C@]2(C(=O)NCCNCCN)CC[C@]3(C)C(=CC[C@@H]4[C@@]5(C)CCC(=O)C(C)(C)[C@@H]5CC[C@]43C)[C@@H]2C1`: 87.6% (inactive); `C=C(C)[C@@H]1CC[C@]2(C)[C@H](CC[C@@H]3[C@H]4[C@H]5OC[C@@]4(CCC5(C)C)CC[C@]32C)[C@@]1(C)CCCN`: 97.4% (inactive).
